Source: PubChem BioAssay (Tox21)
Inconclusive results are not listed. Active and inactive are the calls of the source. Unless noted, calls come from the whole dose curve; as a rule, active = well fitted curve in the direction sought with a large enough effect in the repeat runs; inconclusive = weak or mixed curves; inactive = no such curve, though single readings can be large; an effect the other way counts as inactive or inconclusive.

Legend:
[1] = qHTS RealTime-Glo MT Cell Viability Assay in HEK293 cells - 8 hour (AID 1224887); note: top concentration of the series differs between compounds; nearly all actives have a fitted effect of over 50% in size
Summary of the method: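 Tox21 screen in HEK293 using RealTime-Glo MT chemistry, with cells and reagent co-dispensed. Luminescence proportional to viable cell number was captured at intervals during 40 h compound exposure at 37 C.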

[2] = A CellTox Green Cytotoxicity Assay to monitor cytotoxicity in HEK293 cells - 16 hour (AID 1224888); note: nearly all actives have a fitted effect of over 35% in size
Summary of the method: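 Seeding of HEK293 cells together with cytotoxicity dye preceded a 5 h incubation at 37 C/5% CO2. Test compounds in DMSO were then added and fluorescence monitored across 40 h.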

[3] = qHTS RealTime-Glo MT Cell Viability Assay in HepG2 cells - 0 hour (AID 1224889); note: nearly all actives have a fitted effect of over 50% in size
Summary of the method: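 Real-time, nonlytic viability: 600 HepG2 cells/well mixed with NanoLuc enzyme plus prosubstrate; 5 h settle, compound (DMSO) added by pintool; luminescence monitored over 40 h at 37 C.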

[4] = qHTS assay to identify small molecule antagonists of the androgen receptor (AR) signaling pathway using the MDA cell line in the presence of 0.5 nM R1881 - cell viability counter screen (AID 1259242); note: nearly all actives have a fitted effect of over 45% in size
Summary of the method: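 R1881 at 0.5 nM final stimulated MDA-kb2 cells during 16 hr compound treatment at 37C. Cytotoxicity read: CellTiter-Fluor fluorescence after 30 min.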

[5] = target: Estrogen receptor (Homo sapiens) (UniProt P03372); assay: qHTS assay to identify small molecule antagonists of the estrogen receptor alpha (ER-alpha) signaling pathway using the BG1 cell line in the presence of 0.1 nM 17-beta-estradiol (AID 1259244); note: nearly all actives have a fitted effect of over 50% in size
Estrogen receptor (Homo sapiens), sequence (P03372 whole entry, looked up): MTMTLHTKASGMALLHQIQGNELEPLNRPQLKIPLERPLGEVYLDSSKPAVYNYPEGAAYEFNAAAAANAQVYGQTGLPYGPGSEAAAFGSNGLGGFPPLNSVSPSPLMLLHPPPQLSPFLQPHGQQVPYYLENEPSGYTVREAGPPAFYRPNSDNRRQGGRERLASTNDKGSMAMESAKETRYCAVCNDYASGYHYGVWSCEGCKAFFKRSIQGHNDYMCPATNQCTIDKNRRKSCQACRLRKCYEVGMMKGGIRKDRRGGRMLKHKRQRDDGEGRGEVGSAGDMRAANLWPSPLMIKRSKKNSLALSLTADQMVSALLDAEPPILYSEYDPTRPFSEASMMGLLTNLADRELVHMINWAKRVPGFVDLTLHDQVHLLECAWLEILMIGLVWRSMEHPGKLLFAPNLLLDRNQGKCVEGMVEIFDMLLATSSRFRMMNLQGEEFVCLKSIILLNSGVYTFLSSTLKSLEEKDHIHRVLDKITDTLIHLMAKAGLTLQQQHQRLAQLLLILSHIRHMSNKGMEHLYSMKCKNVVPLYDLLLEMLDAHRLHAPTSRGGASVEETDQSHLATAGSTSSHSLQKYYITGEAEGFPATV
Summary of the method: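 VM7Luc4E2; 4xERE-luciferase; 0.1 nM E2 final; 22 h co-incubation, 37C; ONE-Glo luminescence after 30 min at room temperature.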

[6] = qHTS assay to identify small molecule HDAC inhibitors (AID 1259364); note: potency is the fitted concentration of half-maximal effect;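 note: wild-type HCT-116 cells with endogenous class I/II HDAC activity; nearly all actives have a fitted effect of over 45% in size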; for activity change, negative = inhibition: top concentration of the series differs between compounds
Summary of the method: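 Relative class I and II HDAC activity is taken from the luminogenic signal in HCT-116 cells, with compound exposure 2 hr and reagent development 30 min at room temperature.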

[7] = qHTS assay to identify small molecule antagonists of the estrogen receptor alpha (ER-alpha) signaling pathway using the BG1 cell line in the presence of 0.1 nM 17-beta-estradiol - cell viability counter screen (AID 1259241); note: nearly all actives have a fitted effect of over 40% in size
Summary of the method: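 VM7Luc4E2 cells (endogenous full-length ER-alpha, 4xERE-luciferase), cultured 5 days in charcoal-stripped serum, exposed to compounds with 0.1 nM 17beta-estradiol (final) for 22 hr at 37C. Viability read in same wells as live-cell protease fluorescence after 30 min.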

[8] = qHTS assay to identify small molecule phospholipidosis (PLD) inducers (AID 1259344; active = well fitted curve in the direction sought with a large enough effect; an effect the other way counts as inactive or inconclusive)
Summary of the method: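 HepG2 cells on collagen I, attached 4 h at 37 C, were co-treated with compound and LipidTOX Red dye for 24 h at 37 C, then fixed with paraformaldehyde plus Hoechst 33342 and imaged by high-content microscopy for phospholipid accumulation.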

[9] = A CellTox Green Cytotoxicity Assay to monitor cytotoxicity in HepG2 cells - 8 hour (AID 1224890); note: nearly all actives have a fitted effect of over 45% in size; note: potency is the fitted concentration of half-maximal effect
Summary of the method: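 Nonlytic assay: viable cells exclude the dye, so fluorescence scales with cell death. HepG2 at 600 cells/well, compounds added after 5 h, signal read across 40 h.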

[10] = target: Androgen receptor (Homo sapiens) (UniProt P10275); assay: qHTS assay to identify small molecule antagonists of the androgen receptor (AR) signaling pathway using the MDA cell line in the presence of 0.5 nM R1881 (AID 1259243); note: nearly all actives have a fitted effect of over 50% in size; note: potency is the fitted concentration of half-maximal effect
Androgen receptor (Homo sapiens), sequence (P10275 whole entry, looked up): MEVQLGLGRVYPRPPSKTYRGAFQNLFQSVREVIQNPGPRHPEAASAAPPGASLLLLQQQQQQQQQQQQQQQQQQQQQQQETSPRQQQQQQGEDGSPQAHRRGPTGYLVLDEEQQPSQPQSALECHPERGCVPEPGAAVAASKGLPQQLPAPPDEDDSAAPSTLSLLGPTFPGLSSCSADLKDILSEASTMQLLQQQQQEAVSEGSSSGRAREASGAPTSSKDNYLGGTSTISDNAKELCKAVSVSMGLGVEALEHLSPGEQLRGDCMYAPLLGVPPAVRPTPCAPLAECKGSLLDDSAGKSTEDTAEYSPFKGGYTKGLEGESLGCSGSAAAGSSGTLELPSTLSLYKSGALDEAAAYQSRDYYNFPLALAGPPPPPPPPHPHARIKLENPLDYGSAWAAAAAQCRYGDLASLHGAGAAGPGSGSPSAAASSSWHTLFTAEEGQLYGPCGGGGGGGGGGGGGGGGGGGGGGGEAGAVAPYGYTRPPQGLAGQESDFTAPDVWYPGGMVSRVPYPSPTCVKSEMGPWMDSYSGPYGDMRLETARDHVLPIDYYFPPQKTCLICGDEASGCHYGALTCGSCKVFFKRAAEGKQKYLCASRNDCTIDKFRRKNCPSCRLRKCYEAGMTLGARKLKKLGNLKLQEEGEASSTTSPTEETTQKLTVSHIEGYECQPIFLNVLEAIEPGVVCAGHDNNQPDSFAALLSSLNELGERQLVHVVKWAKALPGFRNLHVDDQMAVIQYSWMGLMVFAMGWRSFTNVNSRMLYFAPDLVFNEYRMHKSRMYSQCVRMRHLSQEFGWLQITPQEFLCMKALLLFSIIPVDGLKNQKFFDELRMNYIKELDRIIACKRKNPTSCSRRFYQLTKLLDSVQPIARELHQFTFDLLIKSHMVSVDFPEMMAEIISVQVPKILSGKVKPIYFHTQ
Summary of the method: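 We exposed MDA-kb2 cells to compounds under 0.5 nM R1881 stimulation for 16 hr at 37C and quantified MMTV-driven luciferase by luminescence.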
% is set by controls: 0 for no effect and ±100 for the full control effect.

BrCCOc1ccccc1
inactive: outcome [1] | Potency [2] | Potency [3] | outcome [4] | outcome [5] | Potency [6]

Cc1ccc(S(=O)(=O)NC(=O)NN2CC3CCCC3C2)cc1 (centres undefined)
inactive: outcome [1] | Potency [2] | Potency [3] | outcome [7] | outcome [4] | outcome [5] | Potency [8] | Potency [6]

CCCCCCCCCCCCCCCC(=O)OC
inactive: activity change, negative = cytotoxicity [1] 0.781% [at 15.8 µM] | activity change [2] 0.239% [at 15.8 µM, stronger effect = higher value] | activity change, negative = cytotoxicity [3] -16.3% [at 15.8 µM] | activity change, negative = cytotoxicity [7] 6.9% [at 19 µM] | viability change, negative = cytotoxic [4] 3.68% [at 19 µM] | activity change, negative = inhibition [5] -4.11% [at 19 µM]

CCOc1ccccc1OCCN[C@H](C)Cc1ccc(OC)c(S(N)(=O)=O)c1
inactive: outcome [1] | Potency [2] | Potency [3] | outcome [4] | Potency [8] | Potency [6]

CC(=O)OC1CCC(C(C)(C)C)CC1 (centres undefined)
inactive: Potency [2] | Potency [3] | Potency [9] | outcome [7] | outcome [4] | Potency [10] | outcome [5] | Potency [6]

CC(=O)Nc1ccc(OCCOCCOc2ccc(NC(C)=O)cc2)cc1
inactive: Potency [2] | Potency [3] | Potency [9] | outcome [7] | outcome [4] | outcome [5] | Potency [8] | Potency [6]

CCCCC(CC)CCC(CC(C)C)OS(=O)(=O)O (centres undefined)
inactive: Potency [2] | Potency [3] | Potency [9] | outcome [7] | outcome [4] | outcome [5] | Potency [8]

Clc1ccc2c(c1)Nc1ccccc1S2
active: Potency [10] 10.6 µM
inactive: Potency [2] | Potency [3] | Potency [9] | outcome [7] | outcome [4] | outcome [5] | Potency [6]

O=C(O)Cc1c(Cl)ccc(Cl)c1Cl
inactive: outcome [1] | Potency [2] | Potency [3] | outcome [7] | outcome [4] | outcome [5] | Potency [6]

CC(=O)c1ccc2ccc3ccccc3c2c1
inactive: Potency [2] | Potency [3] | Potency [9] | outcome [7] | outcome [4] | outcome [5]

CCCCCCCC(=O)N(C)C
inactive: outcome [1] | Potency [2] | Potency [3] | outcome [7] | outcome [4] | outcome [5] | Potency [6]

CCCCCCCCS(=O)(=O)O
inactive: outcome [1] | Potency [2] | Potency [3] | outcome [7] | outcome [4] | Potency [6]

Cc1ccc(NC(N)=O)cc1
inactive: outcome [1] | Potency [2] | Potency [3] | outcome [7] | outcome [4] | outcome [5]

N#Cc1cc(NC(=O)C(=O)O)c(Cl)c(NC(=O)C(=O)O)c1
inactive: Potency [2] | Potency [3] | Potency [9] | outcome [7] | outcome [4] | Potency [10] | outcome [5]

CN(C)CCc1c[nH]c2ccc(C[C@H]3COC(=O)N3)cc12
inactive: Potency [2] | Potency [3] | Potency [9] | outcome [7] | outcome [4] | outcome [5] | Potency [8] | Potency [6]

CCCC(=O)C(CC)Sc1ccoc1C (centres undefined)
inactive: outcome [1] | Potency [2] | outcome [7] | outcome [4] | Potency [10] | outcome [5] | Potency [6]

C=CCCCCCCCCCCCCCC
inactive: activity change, negative = cytotoxicity [1] -3.89% [at 15.8 µM] | activity change [2] -0.657% [at 15.8 µM, stronger effect = higher value] | activity change, negative = cytotoxicity [3] 10.7% [at 15.8 µM] | viability change, negative = cytotoxic [4] 1.94% [at 19 µM] | activity change, negative = inhibition [5] -1.96% [at 19 µM] | activity change, negative = inhibition [6] 0.0889% [at 19 µM]

CCC(C)SSC(C)CC (centres undefined)
inactive: Potency [2] | Potency [3] | Potency [9] | outcome [7] | outcome [4] | outcome [5]

O=C1Nc2ccccc2C1=O
inactive: Potency [2] | Potency [3] | Potency [9] | outcome [7] | outcome [4] | Potency [6]

CC/C=C\CCOC(=O)c1ccccc1
inactive: Potency [2] | Potency [3] | Potency [9] | outcome [4] | Potency [10] | outcome [5]

CCCCC(CC)COC(=O)CC#N (centres undefined)
inactive: Potency [2] | Potency [3] | outcome [4] | outcome [5] | Potency [6]

COc1cnc(NS(=O)(=O)c2ccc(N)cc2)nc1
inactive: Potency [2] | Potency [3] | Potency [9] | outcome [7] | outcome [4] | outcome [5] | Potency [8] | Potency [6]

CCOC(=O)c1ccc(N(C)C)cc1
inactive: Potency [2] | Potency [3] | Potency [9] | outcome [4] | outcome [5]
active: Potency [6] 9.69 µM

CC(=O)c1c(C)cc(C(C)(C)C)cc1C
active: Potency [9] 43.6 µM
inactive: Potency [2] | Potency [3] | outcome [7] | outcome [4] | Potency [6]

CCCCOCCCC
inactive: Potency [3] | Potency [9] | outcome [7] | outcome [4] | outcome [5] | Potency [6]

Cc1cc(O)c(Cl)cc1C
inactive: Potency [2] | Potency [3] | outcome [7] | outcome [4] | outcome [5] | Potency [6]

O=C[C@@H](O)[C@H](O)[C@H](O)CO
inactive: Potency [2] | Potency [3] | Potency [9] | outcome [4] | Potency [10] | Potency [6]

CCCCCC(CC)OC(=O)CCCOc1ccc(Cl)cc1Cl (centres undefined)
inactive: Potency [2] | Potency [3] | Potency [9] | outcome [7] | outcome [4] | Potency [6]
